Assay [1] in a line: qHTS assay to identify small molecule antagonists of the glucocorticoid receptor (GR) signaling pathway - cell viability counter screen (AID 720693). Note: nearly all actives have a fitted effect of over 55% in size. Background: Quantitative high-throughput screening tests each substance at several concentrations.
Assay [2] in a line: qHTS assay for identifying genotoxic compounds that show differential cytotoxicity against isogenic chicken DT40 cell lines with known DNA damage response pathways - wild type cell line (AID 743012). Note: nearly all actives have a fitted effect of over 60% in size. Note: potency is the fitted concentration of half-maximal effect. In a few lines: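 Quantitative HTS on parental DT40 cells: 40 h compound treatment at 37 C/5% CO2, with viability then determined by CellTiter-Glo luminescence. Values serve as the DNA repair-proficient reference for differential cytotoxicity.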

Assay [3] is described as follows: qHTS assay for identifying genotoxic compounds that show differential cytotoxicity against isogenic chicken DT40 cell lines with known DNA damage response pathways - Rad54/Ku70 mutant cell line (AID 743015). Note: nearly all actives have a fitted effect of over 60% in size. Note: potency is the fitted concentration of half-maximal effect.
The nature of assay [4]: qHTS assay to identify small molecule antagonists of the androgen receptor (AR) signaling pathway - cell viability counter screen (AID 743033; note: nearly all actives have a fitted effect of over 45% in size).
Assay [5] is described as follows: qHTS assay to identify small molecule antagonists of the androgen receptor (AR) signaling pathway using the MDA cell line - cell viability counter screen (AID 743041; note: nearly all actives have a fitted effect of over 45% in size). In outline:
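Same-well cytotoxicity was assessed by CellTiter-Fluor in MDA-kb2 AR-luc cells after 16 h of compound treatment under R1881 agonism.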

Assay [6] is described as follows: qHTS assay to identify small molecule antagonists of the thyroid receptor (TR) signaling pathway - cell viability counter screen (AID 743064). Note: nearly all actives have a fitted effect of over 50% in size. In outline:
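GH3.TRE-Luc rat pituitary cells dosed after 4 hr plating, co-stimulated with T3 at 1 nM final, incubated 23.5 h at 37 C. Viability measured in the same wells by CellTiter-Fluor fluorescence after 30 min further at 37 C.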

In assay [7] the test system is thyroid hormone receptor (rat, GH3 cells). Description: qHTS assay to identify small molecule agonists of the thyroid receptor (TR) signaling pathway (AID 743066; calls by dose curve).
Assay [8] has as its target Estrogen receptor (Homo sapiens) (UniProt P03372). Description: qHTS assay to identify small molecule antagonists of the estrogen receptor alpha (ER-alpha) signaling pathway (AID 743069; active = well fitted curve in the direction sought with a large enough effect in the signal ratio in the repeat runs, not every such curve was filed as active; the % refers to the signal ratio; note: potency is the fitted concentration of half-maximal effect). In outline: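 Reporter cells (ER-alpha-bla, HEK293 background) are conditioned overnight in stripped-serum medium (2% charcoal-stripped FBS). Compound and 17beta-estradiol exposure runs 18 hr at 37C, 5% CO2.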

Assay [9] is described as follows: qHTS assay to identify small molecule antagonists of the estrogen receptor alpha (ER-alpha) signaling pathway - cell viability counter screen (AID 743074; calls by dose curve;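 note: HEK293 cells carrying ER-alpha-UAS-bla reporter stimulated with 17beta-estradiol; nearly all actives have a fitted effect of over 45% in size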).
The target in assay [10] is Estrogen receptor (Homo sapiens) (UniProt P03372). Description: qHTS assay to identify small molecule agonists of the estrogen receptor alpha (ER-alpha) signaling pathway (AID 743075; calls by dose curve;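 note: HEK293 GripTite cells with ER-alpha and UAS-driven beta-lactamase reporter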).
Chain of Estrogen receptor (Homo sapiens) (P03372 whole entry, looked up): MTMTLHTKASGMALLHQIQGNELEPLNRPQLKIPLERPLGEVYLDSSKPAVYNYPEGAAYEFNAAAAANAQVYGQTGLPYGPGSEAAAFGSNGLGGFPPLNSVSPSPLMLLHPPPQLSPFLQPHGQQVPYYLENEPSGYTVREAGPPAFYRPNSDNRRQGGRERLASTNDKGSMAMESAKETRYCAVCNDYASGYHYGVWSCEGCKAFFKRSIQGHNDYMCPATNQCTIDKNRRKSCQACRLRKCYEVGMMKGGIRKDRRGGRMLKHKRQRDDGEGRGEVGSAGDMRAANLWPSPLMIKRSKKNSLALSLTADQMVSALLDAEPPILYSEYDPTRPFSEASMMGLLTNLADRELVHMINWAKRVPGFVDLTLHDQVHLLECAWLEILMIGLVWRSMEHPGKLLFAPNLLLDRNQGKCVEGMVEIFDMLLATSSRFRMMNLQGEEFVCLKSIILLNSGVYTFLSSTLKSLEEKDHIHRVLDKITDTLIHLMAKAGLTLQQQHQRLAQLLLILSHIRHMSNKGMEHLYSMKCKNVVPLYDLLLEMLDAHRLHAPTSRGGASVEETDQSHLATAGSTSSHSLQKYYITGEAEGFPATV
The target is the same in assay [11]. The experiment in a line: qHTS assay to identify small molecule agonists of the estrogen receptor alpha (ER-alpha) signaling pathway using the BG1 cell line (AID 743079). Note: nearly all actives have a fitted effect of over 20% in size. Particulars: BG1Luc4E2 cells, ERE-luciferase agonist, 22 h; activation: at 70.3 µM (top of the series).
The nature of assay [12]: qHTS assay to identify small molecule antagonists of the estrogen receptor alpha (ER-alpha) signaling pathway using the BG1 cell line (AID 743080; calls by dose curve;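 note: BG1 cells stimulated with 17beta-estradiol alongside compound; nearly all actives have a fitted effect of over 25% in size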). In outline: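 Luminescence from a 4×ERE-luciferase reporter in BG1-Luc-4E2 cells served as read-out. Cells, pre-cultured 5 days in stripped-serum phenol-red-free medium, were exposed to compound with 17beta-estradiol co-stimulation for 21.5 h at 37 C.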

Assay [13] is described as follows: qHTS assay to identify small molecule antagonists of the estrogen receptor alpha (ER-alpha) signaling pathway using the BG1 cell line - cell viability counter screen (AID 743081).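 Note: compound given together with 17beta-estradiol as the ER stimulus; nearly all actives have a fitted effect of over 45% in size.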
A further assay has as its target Aromatase (Homo sapiens) (UniProt P11511). Description: qHTS assay to identify aromatase inhibitors (AID 743083). Note: nearly all actives have a fitted effect of over 55% in size.
Assay [14] is described as follows: qHTS assay for identifying genotoxic compounds that show differential cytotoxicity against isogenic chicken DT40 cell lines with known DNA damage response pathways - Rev3 mutant cell line (AID 743014). Note: nearly all actives have a fitted effect of over 55% in size. Note: potency is the fitted concentration of half-maximal effect.
Assay [15] can be described thus: qHTS assay to identify small molecule antagonists of the thyroid receptor (TR) signaling pathway (AID 743065). Note: nearly all actives have a fitted effect of over 55% in size. Note: potency is the fitted concentration of half-maximal effect. In a few lines:
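GH3.TRE-Luc rat pituitary cells (two TREs driving luciferase) were dosed with compound, then stimulated with 1 nM T3 (final) for 23.5 h at 37 C. ONE-Glo luminescence was the read-out, with CellTiter-Fluor fluorescence as the cytotoxicity counter-screen.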

Assay [16] deals with Androgen receptor (Homo sapiens) (UniProt P10275). Description: qHTS assay to identify small molecule antagonists of the androgen receptor (AR) signaling pathway (AID 743035; active = well fitted inhibition curve with a large enough effect in the signal ratio in the repeat runs, not every such curve was filed as active; the % refers to the signal ratio). In a few lines:
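Cell line: GeneBLAzer AR-UAS-bla GripTite (HEK293). Stimulus: R1881 added after compound. Exposure: 16 h, 37C, 5% CO2. Readout: LiveBLAzer B/G FRET fluorescence after 2 h at room temperature.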

The target is the same in assay [17]. The experiment in a line: qHTS assay to identify small molecule agonists of the androgen receptor (AR) signaling pathway using the MDA cell line (AID 743040; note: nearly all actives have a fitted effect of over 20% in size). In outline:
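Human breast carcinoma MDA-kb2 reporter cells (MMTV-luc, AR/GR elements) were treated for 16 h at 37C in 0% CO2 following a 5 h settling period. Signal was quantified by ONE-Glo luminescence.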

Assay [18] shares this target. The experiment in a line: qHTS assay to identify small molecule antagonists of the androgen receptor (AR) signaling pathway using the MDA cell line (AID 743042; note: nearly all actives have a fitted effect of over 55% in size). In a few lines: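 MDA-kb2 breast carcinoma cells carrying MMTV-luciferase (AR/GR responsive) were co-treated with compounds and the agonist R1881 for 16 h at 37C. Inhibition read as ONE-Glo luminescence; CellTiter-Fluor fluorescence measured in parallel for cytotoxicity.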

For assay [19] the target is unchanged. The experiment in a line: qHTS assay to identify small molecule agonists of the androgen receptor (AR) signaling pathway (AID 743036; active = well fitted activation curve with a large enough effect in the signal ratio in the repeat runs, with a control signal flat, not every such curve was filed as active; the % refers to the signal ratio). In outline:
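AR-UAS-bla HEK293 cells, plated 4 h before dosing, were treated with compound for 16 h at 37C. beta-Lactamase reporter read after 2 h with LiveBLAzer B/G FRET substrate at room temperature.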

Values without a mark were called inactive. Results filed as inconclusive are left out. Calls of active or inactive are those of the source. Unless noted, calls come from the whole dose curve; as a rule, active = well fitted curve in the direction sought with a large enough effect in the repeat runs; inconclusive = weak or mixed curves; inactive = no such curve, though single readings can be large; an effect the other way counts as inactive or inconclusive.

Chain of Aromatase (Homo sapiens) (P11511 whole entry, looked up): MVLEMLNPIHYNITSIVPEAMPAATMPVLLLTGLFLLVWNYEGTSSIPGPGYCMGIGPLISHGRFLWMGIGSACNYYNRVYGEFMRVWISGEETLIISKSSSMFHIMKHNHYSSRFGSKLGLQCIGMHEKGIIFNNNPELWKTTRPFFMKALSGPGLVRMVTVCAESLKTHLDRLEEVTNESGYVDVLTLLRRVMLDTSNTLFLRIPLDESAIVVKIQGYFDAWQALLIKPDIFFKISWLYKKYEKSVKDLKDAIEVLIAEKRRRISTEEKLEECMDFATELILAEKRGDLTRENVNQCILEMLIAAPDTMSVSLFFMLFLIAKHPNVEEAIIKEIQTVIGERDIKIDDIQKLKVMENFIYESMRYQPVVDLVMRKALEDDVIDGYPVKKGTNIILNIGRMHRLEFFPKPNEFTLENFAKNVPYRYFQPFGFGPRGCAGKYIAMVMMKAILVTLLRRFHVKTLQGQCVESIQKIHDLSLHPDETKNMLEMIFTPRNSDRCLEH
Chain of Androgen receptor (Homo sapiens) (P10275 whole entry, looked up): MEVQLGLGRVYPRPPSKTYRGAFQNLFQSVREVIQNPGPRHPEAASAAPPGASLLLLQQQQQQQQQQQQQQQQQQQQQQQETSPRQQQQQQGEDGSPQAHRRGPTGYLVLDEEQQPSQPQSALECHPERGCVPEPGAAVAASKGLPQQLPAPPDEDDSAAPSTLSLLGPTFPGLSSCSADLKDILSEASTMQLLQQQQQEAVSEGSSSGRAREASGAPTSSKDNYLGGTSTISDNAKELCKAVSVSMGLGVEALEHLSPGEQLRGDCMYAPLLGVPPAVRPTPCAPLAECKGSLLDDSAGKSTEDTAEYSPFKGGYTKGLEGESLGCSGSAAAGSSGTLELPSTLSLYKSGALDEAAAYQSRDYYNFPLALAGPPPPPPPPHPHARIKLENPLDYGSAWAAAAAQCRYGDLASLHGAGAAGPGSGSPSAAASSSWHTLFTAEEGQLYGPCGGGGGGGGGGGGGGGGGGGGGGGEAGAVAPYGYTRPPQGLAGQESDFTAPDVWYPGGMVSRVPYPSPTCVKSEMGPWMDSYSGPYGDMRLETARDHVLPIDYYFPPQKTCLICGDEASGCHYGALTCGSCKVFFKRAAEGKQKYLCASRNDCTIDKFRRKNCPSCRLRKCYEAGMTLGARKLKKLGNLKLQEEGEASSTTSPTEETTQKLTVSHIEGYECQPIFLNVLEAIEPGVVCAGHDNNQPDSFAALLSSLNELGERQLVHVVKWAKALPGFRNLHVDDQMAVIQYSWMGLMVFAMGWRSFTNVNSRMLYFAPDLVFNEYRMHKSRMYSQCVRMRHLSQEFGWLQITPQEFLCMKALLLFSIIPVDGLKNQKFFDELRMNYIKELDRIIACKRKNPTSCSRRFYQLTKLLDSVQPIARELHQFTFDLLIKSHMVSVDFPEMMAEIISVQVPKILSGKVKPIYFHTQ

`CCCCCCCCCCCCCCCCBr`: the Potency result in assay [1], in assay [2], in assay [3], in assay [4], in assay [5] and in [6] was “inactive” each time. Moreover, the Potency result in assay [8], in [9], in assay [10], in assay [11], in [12] and in assay [13] was “inactive” each time. The Potency entry in the assay with Aromatase (Homo sapiens) was “inactive”. Besides, the compound was called inactive in assay [7].

For the compound `OCCSc1ccccc1`, the Potency entry in assay [1], in [2], in [3], in assay [4], in assay [5] and in [8] was “inactive” each time. Also, the Potency entry (in assay [9]; in assay [10]; in [11]; in assay [12]; in assay [13]; with Aromatase (Homo sapiens)) was “inactive” throughout. Also, in [7], the compound was classed as inactive.

On to `CN(C)C(=O)Nc1ccc(Oc2ccc(Cl)cc2)cc1`, for which the Potency entry in assay [1], in [6] and in assay [9] was “inactive” each time. Moreover, the Potency in [2] was 21.7 µM (active); in assay [14] it was 24.3 µM (active); in assay [3], 15.4 µM (active); in assay [15] it was 54.5 µM (active). The result in [7] was inactive.

For `Cc1cc(O)c2c(O)c3c(O)cccc3cc2c1`, the Potency entry in assay [1], in assay [2], in [14], in assay [4], in assay [16] and in assay [17] was “inactive” throughout. The Potency entry (in [18]; in assay [6]; in [9]; in [13]; in the assay with Aromatase (Homo sapiens)) was “inactive” throughout. Also, the compound was classed as inactive in [7].

With `CNC(=O)N(c1ccccc1)c1ccccc1`, the Potency entry in [1], in [2], in assay [3], in assay [4], in assay [16] and in assay [19] was “inactive” each time. Moreover, the Potency entry in assay [17], in assay [5], in assay [18], in assay [6], in [15] and in assay [8] was “inactive” each time. Further, the Potency result (in assay [9]; in assay [10]; in assay [11]; in assay [12]; in assay [13]; in the assay with Aromatase (Homo sapiens)) was “inactive” in each case. Further, the compound was called inactive in [7].

Consider `C=CC(C)(O)CCCC(C)CCCC(C)CCCC(C)C` (centres undefined), for which the Potency entry in [1], in assay [2], in assay [3], in [4], in assay [5] and in assay [6] was “inactive” each time. The Potency entry in assay [8], in assay [9], in [10], in [11], in [12] and in [13] was “inactive” throughout. In addition, the Potency result in the assay with Aromatase (Homo sapiens) was “inactive”.

With `COc1cc2ncnc(Nc3ccc(F)c(Cl)c3)c2cc1OCCCN1CCOCC1`, the Potency result in assay [1], in [4], in [19], in assay [17], in [5] and in assay [9] was “inactive” throughout. Besides, the Potency result (in assay [10]; with Aromatase (Homo sapiens)) was “inactive” throughout. The Potency in assay [2] is 26.6 µM (active); in assay [3], 21.1 µM (active); in [15], 10.6 µM (active); in [8], 16.9 µM [inhibitor] (active).

Take `CCOC(=O)CC(=O)C(=O)OCC`: the Potency entry in [1], in assay [2], in [3], in assay [4], in assay [16] and in [19] was “inactive” each time. Besides, the Potency entry in assay [17], in assay [5], in assay [18], in assay [6], in assay [8] and in assay [9] was “inactive” each time. For the same compound, the Potency result (in assay [10]; in assay [11]; in assay [12]; in assay [13]; with Aromatase (Homo sapiens)) was “inactive” each time. The call in assay [7] was inactive.

Source of the values: PubChem BioAssay (Tox21).
